This is an account of results in PubChem BioAssay AID841 (Emory University Molecular Libraries Screening Center, 2007).

The whole screen tested about 140,000 compounds, of which about 2,100 (1.5%) were called active. The entries come from a sample that favours actives as a whole. Values without a mark were called inactive. Cut-off read from the data, not from the text of the source: active = protection mostly above about 24% (no sharp cut-off); inactive = mostly below about 26%.

The test in a line: compounds protecting cells from measles virus cytopathic effect, primary screen, measles RdRp inhibitor project, single point, MLSMR library, absorbance (AID 841). Conditions: Measles virus-infected cells, CPE protection, at 4 µM, stronger effect = higher value.
For the compound `CCc1ccc(NC2Nc3cc(C)nn3S2)cc1` (centres undefined), the protection (pct of control) was 40.8% (active). In the case of `CC(=O)Nc1ccc(NC(=O)c2sc3nc4c(c(-c5ccc(C)cc5)c3c2N)CCC4)cc1`, the protection (pct of control) is 9.68%. Take `COc1ccc(C2CC(c3ccccc3)=NN2C(=O)c2ccc(Cl)c([N+](=O)[O-])c2)cc1` (centres undefined): the protection (pct of control) is 5.64%.

As to `S=c1[nH]nc(-c2ccccc2)n1/N=C/c1c[nH]c2ccccc12`, the protection (pct of control) was 2.43%. The value for `Cc1cccc(NC(=O)COc2ccc(Br)cc2C)n1` was 6.52%. The value for `CCCCCC(=O)NC(=S)NNC(=O)c1ccc([N+](=O)[O-])cc1` was 3.27%; that for `O=C(/C=C/c1cnc2ccccc2n1)NC1CCCCCC1` was 9.7%. In the case of `CCCCOc1ccc(C(=O)NN2CCN(C)CC2)cc1`, the protection (pct of control) was 24.4%. Under `N#CC1(NC(=O)COc2ccc3oc4ccccc4c3c2)CCCCC1` stands 21.4%; under `CC1CCCN(S(=O)(=O)c2ccc(N(C(=O)c3cnccn3)C(C(=O)NC3CCCCC3)c3cccs3)cc2)C1` (centres undefined), 5.77%; under `CCOC(=O)c1c(NC(=O)c2ccc(Br)o2)sc2c1CCCC2`, 27.8% (active). Under `Cc1ccc(NC(=S)N2CCN(c3ncccn3)CC2)cc1C` stands 12.6%.

With `COc1ccc(OC)c(C2C3=C(N=c4s/c(=C\c5cccc(O)c5)c(=O)n42)c2ccccc2CC3)c1` (centres undefined), the protection (pct of control) is 10.7%. Under `CC(C)C(=O)Nc1ccc(C(=O)NNC(=O)c2cccs2)cc1` stands 6.3%; under `CCOc1ccc(Nc2nc(Cc3nnc(SCC(=O)NC4CCCC4)n3C)cs2)cc1`, 4.14%. Under `Cc1ccc(SCC(=O)Nc2ccc3c(c2)OCCO3)cc1` stands 26.6% (active); under `CN(C)/N=C/c1cc(Cl)cc([N+](=O)[O-])c1O`, 21.7%. On to `Fc1ccc(CNCc2ccc(Br)cc2)cc1`, for which the protection (pct of control) is 8.72%.

Consider `CCOCC(=O)Nc1sc2c(c1C(=O)OCC)CCCC2`, for which the protection (pct of control) is 7.18%. On to `COc1ccc(Cl)cc1NC(=O)[C@@H]1CCCN1C(=O)c1cccs1`, for which the protection (pct of control) was 6.26%. Under `CCCCCC(=O)Nc1ccc(C(=O)N/N=C/c2ccc([N+](=O)[O-])cc2)cc1` stands 25.1%. The value for `Cn1cnc(C(F)(F)F)c1-c1ccc([N+](=O)[O-])cc1` was 14.3%; that for `Cc1cccc(NC(=O)/C=C/c2ccc3c(c2)OCO3)n1` was 46.6% (active). The value for `Cc1ccc(C)c(OCC(=O)N2CCN(C(=O)c3ccco3)CC2)c1` was 10.9%. Turning to `OC(CN=c1sc2ccccc2n1CC(O)COc1ccccc1)COc1ccccc1` (centres undefined), the protection (pct of control) is 44.8% (active). As to `COc1ccc(OC)c(-n2nnnc2SCC(=O)Nc2cc(C)ccc2OC)c1`, the protection (pct of control) was 17.2%. Under `CC(=O)NNC1=Nc2ccccc2N(C)C(C)C1` (centres undefined) stands 14.9%; under `CCCOC(=O)c1[nH]c2c(c1C)C(=O)CC(c1cc(OC)c(OC)c(OC)c1)C2` (centres undefined), 2.5%.

`CCc1ccc2nc3sc(C(=O)Nc4nnc(CC)s4)c(N)c3cc2c1`: the protection (pct of control) was 1.37%.

On to `COC(=O)c1ccc(C(=O)OC)c(NC(=S)N2CCN(c3ccc(F)cc3)CC2)c1`, for which the protection (pct of control) is 54.6% (active). Under `Cc1ccc(C)c(NC(=O)CSc2nc3c(oc4ccccc43)c(=O)n2-c2ccccc2)c1` stands 11.7%; under `O=C(CCl)NNc1cccc(Cl)n1`, 28.9% (active); under `Cc1ccc(-c2nc3c(cnn3-c3ccccc3)c(=O)o2)cc1`, 8.52%.

For `CCOC(=O)c1sc(NC(=O)CSc2ncccn2)c(C#N)c1C`, the protection (pct of control) is 12.3%.

Regarding `CCCCc1ccc(NC(=S)N2CCCC(CO)C2)cc1` (centres undefined), the protection (pct of control) was 11.5%. `CC(=O)N1C(C)c2ccccc2C(C)(C)CC12CCCCC2` (centres undefined): the protection (pct of control) was 1.83%. `CCC(C)NCCOCCOc1ccc(Br)cc1C` (centres undefined): the protection (pct of control) was 5.1%. The value for `COc1cc(OC)nc(NC(=O)CCl)n1` was 15.4%; that for `COc1ccc(C(F)(F)F)cc1N/C=C\c1nnnn1-c1ccc(C)cc1` was 30.4% (active). As to `C=C(C)c1cccc(C(C)(C)NC(=O)NC2CCCC2)c1`, the protection (pct of control) was 2.05%. The value for `Cc1c(C(=O)N2CCOCC2)[nH]c2ccc(OCc3ccccc3)cc12` was 11.5%; that for `CC(C)(C)NC(=O)CN(Cc1cccs1)C(=O)CNS(=O)(=O)c1ccccc1` was 4.11%.

For `CCCCn1c(=O)c(CCC(=O)OCC(=O)Nc2ccc(C)c(Cl)c2)nc2ccccc21`, the protection (pct of control) was 23.4%. For `CCc1nc(Nc2ccc3nccnc3c2)c2oc3ccccc3c2n1`, the protection (pct of control) is 5.78%.

Take `C=CCNC(=O)CSc1nc2sc(C)c(C)c2c(=O)[nH]1`: the protection (pct of control) is 1.51%. As for `Cc1cc(Cl)ccc1OCCCC(=O)NCc1ccncc1`, the protection (pct of control) is 6.27%.

Regarding `COC(=O)c1ccccc1NC(=O)CSc1nnnn1C`, the protection (pct of control) was 30.8%. Regarding `Cc1ccc(-c2nc(C)sc2CC(=O)OCC(=O)Nc2c(F)cccc2F)cc1`, the protection (pct of control) was 4.46%.

Turning to `Cc1ccc(/C=N\n2c(-c3ccccc3)n[nH]c2=S)s1`, the protection (pct of control) was 8.39%. Regarding `Cc1ccc(Cl)cc1-c1ccc(/C=N/n2cnnc2)o1`, the protection (pct of control) is 70.5% (active). For `COc1ccc(NC(=O)COC(=O)c2ccc(NS(=O)(=O)/C=C/c3ccccc3)cc2)cc1`, the protection (pct of control) was 6.22%.

For the compound `COc1ccc(-c2csc(NC(=O)CCCc3cccs3)n2)cc1`, the protection (pct of control) is 37.9%.

Regarding `CCCCNS(=O)(=O)c1ccc2nc(SCC(=O)Nc3cc(C)cc(C)c3)[nH]c2c1`, the protection (pct of control) was 6.86%. Turning to `COc1ccc(C)cc1NC(=O)CCC(=O)Nc1nnc(C(F)(F)F)s1`, the protection (pct of control) was 11.8%. The value for `COc1cc(C2C(N3C(=O)c4ccccc4C3=O)C(=O)N2c2ccc(C)c(C)c2)cc(OC)c1OC` (centres undefined) was 9.11%.

For `Cc1ccnc(N2CCC(C(=O)NC3CCCCCC3)CC2)n1`, the protection (pct of control) is 6.88%. Consider `OC(COc1ccccc1)Cn1cc(Br)cn1` (centres undefined), for which the protection (pct of control) is 17.3%. Under `O=C(C1CCCO1)N1CCN(C(=S)Nc2cccc(Cl)c2)CC1` (centres undefined) stands 19.2%; under `Cc1cc(C)nc(SC2CCCCC2NS(=O)(=O)c2ccc(Cl)cc2)n1` (centres undefined), 24.5%. Under `Cc1ccccc1CSc1nnc(Cn2c(=O)sc3ccccc32)n1C` stands 42.8% (active). `Cc1c(C(=O)Nc2cccc(Cl)c2)cn2c(nc3ccccc32)c1C#N`: the protection (pct of control) is 8.24%. As to `COC(=O)C(C)Oc1ccc2c(-c3cccc([N+](=O)[O-])c3)cc(=O)oc2c1` (centres undefined), the protection (pct of control) is 4.97%. `CC(=O)Nc1ccc(C(=O)CSc2nnc(Cc3ccccc3)o2)cc1`: the protection (pct of control) is 5.61%.

Turning to `Cc1cccc(C(=O)NC(=S)N2CCN(c3ccc([N+](=O)[O-])cc3)CC2)c1`, the protection (pct of control) is 6.39%. The value for `CCCCc1cc2c(s1)CCCC/C2=N/O` was 5.03%; that for `O=C(CN1C(=O)c2cccc3cccc(c23)C1=O)N1CCCCC1` was 4.32%; that for `Cc1ccc(S(=O)(=O)NCC(=O)N(CC(=O)NC2CCCCC2)Cc2ccco2)cc1` was 39.7%. Under `COC(=O)[C@H](Cc1ccccc1)NC(=O)N1CC(C)OC(C)C1` (some centres undefined) stands 13.1%; under `Cc1nn(-c2ccccc2)c(Cl)c1/C=C/C(=O)c1ccc(O)cc1`, 21.9%; under `Cc1ccc(NC(=O)CN(C)Cc2ccc(F)cc2)c([N+](=O)[O-])c1`, 64.2% (active). Under `CCc1cc(C(=O)OC)c(NC(=O)CC2Sc3ccc(C(F)(F)F)cc3NC2=O)s1` (centres undefined) stands 11.3%; under `Oc1ccccc1/C=N/n1c(-c2cccs2)n[nH]c1=S`, 36.6% (active); under `O=C(NC(=S)N1CCN(Cc2ccccc2)CC1)c1ccccc1`, 18%. On to `CNC(=S)N/N=C/c1ccc(OCc2ccccc2)c(Br)c1`, for which the protection (pct of control) was 4.55%. Regarding `CCOC(=O)CNC(=O)/C=C/c1c(Cl)cccc1Cl`, the protection (pct of control) was 1.29%.

As for `COc1ccc2c(c1)cc1n2CCN=C1NN`, the protection (pct of control) is 25.1% (active). `COc1ccc(F)cc1S(=O)(=O)Nc1ccc2c(c1)OCO2`: the protection (pct of control) is 5.59%. Consider `COc1cc(Cl)c(C)cc1NC(=O)CSc1nnc(-c2cccnc2)n1Cc1ccco1`, for which the protection (pct of control) is 6.16%. As to `CCCCN=C(N)/C(C(=O)OCC)=C(\O)c1ccc(OC)cc1`, the protection (pct of control) was 6.3%.

As for `CCc1cccc(NC(=O)CCC(=O)O)c1`, the protection (pct of control) is 4.18%. The value for `CCn1c(O)c(N=NC(=O)c2cccc(S(=O)(=O)N3CCCCC3)c2)c2ccccc21` was 28.2%; that for `CCOc1ccccc1C1C(C(=O)OC)=CN(C)C=C1C(=O)OC` was 48.9% (active). Under `COC(=O)c1c(NC(=O)CN2CCN(S(=O)(=O)c3ccccc3[N+](=O)[O-])CC2)sc2c1CCC(C)C2` (centres undefined) stands 1.76%; under `CCOCCCNC(=O)C(NC(=O)CNC(=O)c1ccccc1)c1ccc(C)cc1` (centres undefined), 7.37%; under `O=C1CCCC(O)=C1N=Nc1ccc2ncsc2c1`, 4.07%. Regarding `Cc1cccc(-n2c(SCC(N)=O)nc3c(c2=O)C2(CCCCC2)Cc2ccccc2-3)c1`, the protection (pct of control) was 29.9% (active). Under `CN(CCCC(=O)Nc1nccs1)S(=O)(=O)c1ccc(Cl)cc1` stands 15.3%; under `Cc1ccccc1N(C(=O)Cc1cccs1)C(C(=O)NC1CCCCC1)c1cn(C)nc1C` (centres undefined), 20.1%.

For `CCOc1ccc(-c2n[nH]c(=S)n2/N=C/c2cc3c(cc2[N+](=O)[O-])OCO3)cc1`, the protection (pct of control) is 2.01%.

Take `COc1ccc(Cl)cc1C(=O)NCc1cn(C)nc1C`: the protection (pct of control) is 42.3% (active). For `Cc1ccc(-c2nc3ccccc3[nH]2)cc1NC(=O)c1sc2ccccc2c1Cl`, the protection (pct of control) was 80.8% (active). As for `CCC(=O)Nc1sc(C(=O)N2CCCCC2)c(C)c1C#N`, the protection (pct of control) is 34.3% (active). Under `COc1ccc(NC(=O)Cn2c(=O)n(Cc3ccco3)c(=O)c3ccccc32)cc1` stands 4.73%; under `Cc1nc(Cl)c2oc3ccccc3c2n1`, 18.2%.
